Measured values from PubChem BioAssay (NCATS).
Inconclusive results are not listed. The source made the active and inactive calls. Unless noted, calls follow the shape of the dose curve; as a rule, active = well fitted curve in the direction sought with a large enough effect; inconclusive = small, poorly fitted or top-dose-only effect, or another doubt; inactive = no such curve, though single readings can be large; an effect the other way counts as inactive or inconclusive.

Columns and labels:
[1] = AP1 Signaling Pathway (AID 357; active = well fitted curve in either direction with a large enough effect, not every such curve was filed as active;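 also: ME-180 reporter cells stimulated with EGF at its EC50 level; % is scaled to controls: 0 for no effect and ±100 for the full control effect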)
In short: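 Read-out was the 460nm/530nm emission ratio (excitation 405nm) after CCF4 loading for 2.5 hours at room temperature. Cells carried an AP-1-driven beta-lactamase reporter, were stimulated with EC50 EGF plus compound for 5 hours, and AC50 values came from titrations.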

[2] = Stat Signaling Pathway (AID 446; active = well fitted curve in either direction with a large enough effect, not every such curve was filed as active;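 also: ME-180 cervical cancer cells given 40 pM IL-6 alongside compound; SIE-controlled beta-lactamase reporter measured as 460/530 nm FRET emission ratio; % is scaled to controls: 0 for no effect and ±100 for the full control effect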)
In short: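 Reporter line: ME-180 cervical carcinoma, SIE-beta-lactamase. Treatment: compound with 40 pM IL-6, 5 hrs, 37 C, in low-serum OPTI-MEM with 10 mM HEPES pH 7.3. Detection: 460/530 nm fluorescence.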

[3] = biological target: Glucocorticoid receptor (Homo sapiens) (UniProt P04150); assay: GR-GFP Redistribution (AID 450;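 active = compounds whose dose series gives a full or clear partial fitted curve of increased nuclear translocation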; also: potency is read from the fitted curve at half-maximal effect); conditions: U2OS GR-GFP nuclear translocation, laser cytometry, 2 h
Chain of Glucocorticoid receptor (Homo sapiens) (P04150 whole entry, looked up, the tested form may be a part): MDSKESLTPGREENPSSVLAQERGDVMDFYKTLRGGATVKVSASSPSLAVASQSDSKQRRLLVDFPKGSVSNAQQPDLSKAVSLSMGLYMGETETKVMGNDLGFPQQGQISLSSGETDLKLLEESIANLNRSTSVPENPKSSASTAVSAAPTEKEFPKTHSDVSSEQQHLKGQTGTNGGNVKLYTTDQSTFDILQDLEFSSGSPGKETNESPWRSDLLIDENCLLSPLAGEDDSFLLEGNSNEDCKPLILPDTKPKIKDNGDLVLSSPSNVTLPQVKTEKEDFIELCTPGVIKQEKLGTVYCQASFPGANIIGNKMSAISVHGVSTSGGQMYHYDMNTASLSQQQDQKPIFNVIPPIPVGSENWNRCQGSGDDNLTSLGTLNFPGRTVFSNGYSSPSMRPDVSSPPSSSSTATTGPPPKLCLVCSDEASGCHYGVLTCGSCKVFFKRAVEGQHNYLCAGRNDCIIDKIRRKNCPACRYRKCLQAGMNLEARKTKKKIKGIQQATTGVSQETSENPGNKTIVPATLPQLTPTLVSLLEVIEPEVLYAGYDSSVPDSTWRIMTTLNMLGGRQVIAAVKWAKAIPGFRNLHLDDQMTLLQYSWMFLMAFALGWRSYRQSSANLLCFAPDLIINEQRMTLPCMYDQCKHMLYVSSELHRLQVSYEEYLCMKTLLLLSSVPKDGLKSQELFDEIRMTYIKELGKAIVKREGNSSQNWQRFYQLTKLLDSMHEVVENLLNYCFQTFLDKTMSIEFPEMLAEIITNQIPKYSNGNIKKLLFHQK

[4] = biological target: Glucocorticoid receptor (Homo sapiens) (UniProt P04150); assay: GR-EFC Redistribution (AID 451; calls by dose curve; also: potency is read from the fitted curve at half-maximal effect); conditions: CHO-K1 GR-EFC translocation, beta-gal luminescence, 2 h
In short: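 CHO-K1 cells expressing nuclear EA and GR-ED fragments of b-gal; compounds titrated up to 46 uM final, 2 h at 37 C. GR nuclear translocation read as complemented b-gal luminescence after 1 h RT detection.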

[5] = biological target: Mitogen-activated protein kinase 10 (Mus musculus) (UniProt Q61831); assay: JNK3 AlphaScreen Assay (AID 530; active = well fitted curve in either direction with a large enough effect, not every such curve was filed as active;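 also: kinase came from lysate of stimulated human HepG2 cells; signal reports phosphorylation of biotinylated GST-cJun 1-79 at Ser73 with 10 µM ATP; % is scaled to controls: 0 for no effect and ±100 for the full control effect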)
In short: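 Pre-activated (IL-1β/TNFα) JNK3 in HepG2 lysates phosphorylates biotin-GST-cJun(1-79), 10 uM ATP; anti-phospho-cJun(Ser73) AlphaScreen read at room temperature, pH 7.6 Tris buffer. Compounds pre-incubated 15 min as titrations.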

[6] = biological target: 3',5'-cyclic-AMP phosphodiesterase 4B (Homo sapiens) (UniProt Q07343); assay: qHTS Assay for Inhibitors of PDE-IV (AID 607; active = well fitted activation curve with a large enough effect in the main read-out, with a control signal flat, not every such curve was filed as active; also: % of control where 0% means no effect)
Chain of 3',5'-cyclic-AMP phosphodiesterase 4B (Homo sapiens) (Q07343 whole entry, looked up): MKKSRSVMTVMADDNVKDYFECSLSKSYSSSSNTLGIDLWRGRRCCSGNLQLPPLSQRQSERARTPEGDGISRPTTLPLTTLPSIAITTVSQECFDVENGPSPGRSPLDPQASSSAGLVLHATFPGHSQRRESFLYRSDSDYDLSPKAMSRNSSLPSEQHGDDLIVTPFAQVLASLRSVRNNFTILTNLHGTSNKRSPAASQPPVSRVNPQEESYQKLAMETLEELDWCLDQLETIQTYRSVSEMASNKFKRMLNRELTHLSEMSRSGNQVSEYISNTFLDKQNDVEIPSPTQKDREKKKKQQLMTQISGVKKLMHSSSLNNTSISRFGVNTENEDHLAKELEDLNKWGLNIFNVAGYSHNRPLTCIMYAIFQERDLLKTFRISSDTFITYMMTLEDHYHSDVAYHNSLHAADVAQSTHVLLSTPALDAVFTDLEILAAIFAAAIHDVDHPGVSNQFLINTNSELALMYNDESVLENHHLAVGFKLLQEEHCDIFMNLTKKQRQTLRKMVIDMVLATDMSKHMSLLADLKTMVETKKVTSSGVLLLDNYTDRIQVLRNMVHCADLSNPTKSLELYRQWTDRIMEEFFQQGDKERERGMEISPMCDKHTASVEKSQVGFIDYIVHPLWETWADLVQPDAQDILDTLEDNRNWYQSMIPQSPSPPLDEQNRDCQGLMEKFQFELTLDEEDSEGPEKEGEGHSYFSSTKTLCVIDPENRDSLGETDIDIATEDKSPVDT
In short: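 Cell-based read-out of cAMP via a modified cyclic nucleotide-gated channel and membrane potential dye (535/590 nm) in HEK293 cells expressing PDE4 endogenously. Compounds tested up to 22.9 uM final; 100 uM RO 20-1724 reference.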

[7] = qHTS Assay for Lipid Storage Modulators (AID 1519; calls by dose curve); conditions: Drosophila S3 cells, BODIPY lipid droplet/cell ratio, laser cytometry, cells loaded with oleic acid
In short: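 Cells seeded at 5,000 per well were treated with compounds over a concentration series and loaded with oleic acid (400 uM, as added). Lipid droplet fluorescence (488 nm excitation, 500-530 nm channel) was read by laser-scanning cytometry and normalized to 20 uM Triacsin C.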

[8] = biological target: Cytochrome P450 3A4 (Homo sapiens) (UniProt P08684); assay: qHTS Assay for Activators of Cytochrome P450 3A4 (AID 885); also: nearly all actives have a fitted effect of over 65% in size
Chain of Cytochrome P450 3A4 (Homo sapiens) (P08684 whole entry, looked up): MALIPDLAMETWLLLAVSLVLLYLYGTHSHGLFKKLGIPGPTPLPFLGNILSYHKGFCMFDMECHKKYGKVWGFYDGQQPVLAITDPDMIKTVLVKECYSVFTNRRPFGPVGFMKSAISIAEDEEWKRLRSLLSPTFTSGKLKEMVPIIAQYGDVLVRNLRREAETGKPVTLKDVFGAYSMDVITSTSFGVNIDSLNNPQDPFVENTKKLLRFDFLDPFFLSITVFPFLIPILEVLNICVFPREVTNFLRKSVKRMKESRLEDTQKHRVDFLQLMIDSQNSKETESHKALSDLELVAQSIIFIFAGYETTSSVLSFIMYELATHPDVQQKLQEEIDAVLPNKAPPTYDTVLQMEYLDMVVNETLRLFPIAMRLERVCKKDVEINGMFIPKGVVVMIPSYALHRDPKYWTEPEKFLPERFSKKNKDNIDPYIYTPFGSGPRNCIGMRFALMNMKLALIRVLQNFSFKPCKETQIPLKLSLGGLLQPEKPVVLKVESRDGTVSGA
In short: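 Signal was normalized against complete inhibition by 57 uM ketoconazole. The reaction used 20nM CYP3A4 with 25uM Luciferin-PPXE, 10-min compound preincubation and a 60-min NADPH-supported step at RT.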

[9] = Confirmation and Secondary Assay for Modulators of Hemoglobin Beta Chain Splicing at IVS2 654 locus (AID 910);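 also: HeLa cells stably carrying EGFP split by mutant beta-globin IVS2-654 intron; % of control where 0% means no effect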
In short: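 HeLa cells stably expressing EGFP interrupted by β-globin IVS2-654 intron, seeded overnight in Opti-MEM/2% FCS, then treated 2 days at 37 °C. Restored splicing read as total peak GFP intensity per well by laser scanning cytometry (488 nm excitation, 500–520 nm emission); 500 nM antisense PNA as control.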

[10] = Confirmation and Secondary Assay for Modulators of Hemoglobin Beta Chain Splicing at IVS2 705 locus (AID 930);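 also: HeLa cells stably expressing the EGFP-705 splicing reporter; GFP fluorescence per well restored by corrected splicing of the IVS2-705 intron in EGFP; % of control where 0% means no effect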
In short: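 Assay measures total GFP intensity per well in HeLa EGFP-705 cells after 2 days with compound; mis-splicing normally truncates EGFP, so fluorescence indicates corrected splicing.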

[11] = biological target: ATP-dependent 6-phosphofructokinase (Trypanosoma brucei brucei) (UniProt O15648); assay: qHTS Assay to Find Inhibitors of T. brucei phosphofructokinase: hit validation (AID 492961);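 also: luminescence reports ADP formed as PFK phosphorylates fructose-6-phosphate with ATP; % is scaled to controls: 0 for no effect and ±100 for the full control effect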
Chain of ATP-dependent 6-phosphofructokinase (Trypanosoma brucei brucei) (O15648 whole entry, looked up): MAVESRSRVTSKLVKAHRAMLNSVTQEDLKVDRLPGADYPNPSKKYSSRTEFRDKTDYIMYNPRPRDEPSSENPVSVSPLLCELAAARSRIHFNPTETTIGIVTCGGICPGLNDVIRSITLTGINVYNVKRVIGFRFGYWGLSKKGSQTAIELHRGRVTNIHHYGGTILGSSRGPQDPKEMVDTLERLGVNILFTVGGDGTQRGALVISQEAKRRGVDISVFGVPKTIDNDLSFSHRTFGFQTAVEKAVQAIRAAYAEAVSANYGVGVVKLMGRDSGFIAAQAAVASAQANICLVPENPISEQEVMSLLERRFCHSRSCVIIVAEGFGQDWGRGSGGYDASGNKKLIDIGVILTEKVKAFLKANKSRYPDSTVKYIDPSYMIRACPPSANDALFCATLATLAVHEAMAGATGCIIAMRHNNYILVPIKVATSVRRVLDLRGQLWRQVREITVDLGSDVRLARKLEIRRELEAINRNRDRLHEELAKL
In short: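 Compounds titrated; %activity normalized to 0x and 1x enzyme controls, curve-fitted. Readout: ADP-Glo luminescence after 45 min room-temperature reaction of 1.25 nM PFK, 0.1 mM ATP, 0.5 mM F6P, pH 8.0.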

[12] = biological target: Luciferin 4-monooxygenase (Photinus pyralis) (UniProt P08659); assay: Biochemical firefly luciferase enzyme assay for NPC (AID 624030);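 also: purified P. pyralis luciferase at 10 nM with luciferin and ATP substrate; 0% = DMSO and -100% = full luciferase inhibition by PTC124 control; nearly all actives have a fitted effect of over 70% in size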
Chain of Luciferin 4-monooxygenase (Photinus pyralis) (P08659 whole entry, looked up): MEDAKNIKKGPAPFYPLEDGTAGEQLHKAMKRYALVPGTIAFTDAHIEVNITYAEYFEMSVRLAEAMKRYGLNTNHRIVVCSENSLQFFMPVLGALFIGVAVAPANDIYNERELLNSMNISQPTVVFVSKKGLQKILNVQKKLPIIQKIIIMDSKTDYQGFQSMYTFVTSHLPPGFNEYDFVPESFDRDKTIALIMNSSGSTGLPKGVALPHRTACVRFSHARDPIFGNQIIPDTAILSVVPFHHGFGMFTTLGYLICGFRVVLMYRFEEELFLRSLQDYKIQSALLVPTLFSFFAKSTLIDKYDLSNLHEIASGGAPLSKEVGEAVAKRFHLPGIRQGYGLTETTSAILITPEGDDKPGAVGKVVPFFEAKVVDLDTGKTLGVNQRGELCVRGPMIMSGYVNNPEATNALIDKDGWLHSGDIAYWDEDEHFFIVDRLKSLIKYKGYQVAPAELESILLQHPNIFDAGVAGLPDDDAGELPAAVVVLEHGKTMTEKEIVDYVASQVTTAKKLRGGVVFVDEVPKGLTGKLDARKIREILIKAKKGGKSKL
In short: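 Purified P. pyralis luciferase at 10 nM in 50 mM Tris Acetate (final), luminescence read within 5 minutes of enzyme addition to compounds. Activity normalised to PTC124 versus DMSO; concentration-response curves classed by r2, magnitude and activity.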

[13] = qHTS profiling for inhibitors of Plasmodium falciparum proliferation (AID 504749); also: nearly all actives have a fitted effect of over 60% in size; also: potency is read from the fitted curve at half-maximal effect;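 as to activity, negative = inhibition: 0% = DMSO vehicle and full inhibition = artemisinin control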; conditions: P. falciparum in erythrocytes, SYBR Green DNA, 72 h
In short: (§1)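 P. falciparum-infected erythrocytes (0.3% parasitemia, 2.5% hematocrit) incubated with compound 72 h at 37 C, 5% CO2. Parasite DNA detected by SYBR Green after lysis, overnight at room temperature; normalised to 0.29 uM artemisinin and DMSO.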

CP192 = assay: as above; conditions: P. falciparum in erythrocytes, SYBR Green DNA, 72 h; series mostly up to 28.7 µM
In short: as §1

CP211 = assay: as above; conditions: P. falciparum in erythrocytes, SYBR Green DNA, 72 h; series mostly up to 28.7 µM
In short: as §1

CP286 = assay: as above; conditions: P. falciparum in erythrocytes, SYBR Green DNA, 72 h; series mostly up to 28.7 µM
In short: as §1

P94_40 = assay: as above; conditions: P. falciparum in erythrocytes, SYBR Green DNA, 72 h; series mostly up to 28.7 µM
In short: as §1

[14] = NFAT Signaling Pathway (AID 444; active = well fitted curve in either direction with a large enough effect, not every such curve was filed as active); conditions: Jurkat NFAT-bla M1, carbachol, beta-lactamase ratio, 5 h; at 17.2 µM (top of the series)
In short: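 Jurkat cells with NFAT-driven β-lactamase reporter and co-expressed M1 receptor, stimulated with carbachol (final 1 uM, ~EC50), compound titration, 5 h at 37 °C. CCF4 loaded 1 h at RT; 460/530 nm ratio gave %activity and AC50.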

[15] = biological target: Ubiquitin carboxyl-terminal hydrolase 1 (Homo sapiens) (UniProt O94782); assay: Inhibitors of USP1/UAF1: Pilot qHTS (AID 504865);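 also: rhodamine fluorescence freed from ubiquitin-rhodamine substrate followed over time; top concentration of the series differs between compounds; % is scaled to controls: 0 for no effect and ±100 for the full control effect; nearly all actives have a fitted effect of over 35% in size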
Chain of Ubiquitin carboxyl-terminal hydrolase 1 (Homo sapiens) (O94782 whole entry, looked up): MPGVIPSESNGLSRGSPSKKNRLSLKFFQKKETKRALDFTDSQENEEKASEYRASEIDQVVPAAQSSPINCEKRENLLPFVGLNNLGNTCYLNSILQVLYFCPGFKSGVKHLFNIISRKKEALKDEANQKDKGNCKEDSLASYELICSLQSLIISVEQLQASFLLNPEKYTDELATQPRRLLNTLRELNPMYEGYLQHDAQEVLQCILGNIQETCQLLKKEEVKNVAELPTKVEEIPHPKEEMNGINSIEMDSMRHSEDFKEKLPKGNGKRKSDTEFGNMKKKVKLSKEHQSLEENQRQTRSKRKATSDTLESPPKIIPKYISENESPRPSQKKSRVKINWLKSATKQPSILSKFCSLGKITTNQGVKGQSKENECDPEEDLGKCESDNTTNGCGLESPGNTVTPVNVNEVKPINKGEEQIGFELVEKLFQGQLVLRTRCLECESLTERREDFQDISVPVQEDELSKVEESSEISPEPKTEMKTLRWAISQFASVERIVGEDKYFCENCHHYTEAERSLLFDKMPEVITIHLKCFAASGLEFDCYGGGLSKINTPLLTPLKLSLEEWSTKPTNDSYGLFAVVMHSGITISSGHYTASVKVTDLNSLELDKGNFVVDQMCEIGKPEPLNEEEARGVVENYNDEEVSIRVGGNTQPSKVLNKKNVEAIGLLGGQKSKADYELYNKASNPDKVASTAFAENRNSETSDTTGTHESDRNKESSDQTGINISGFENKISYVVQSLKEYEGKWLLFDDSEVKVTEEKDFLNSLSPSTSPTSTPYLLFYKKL
In short: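 Deubiquitinase activity followed as kinetic rhodamine fluorescence release from 150 nM Ub-Rho. 1 nM USP1/UAF1 with compound, after 15 min room-temperature preincubation, in HEPES pH 7.8 buffer containing TCEP, EDTA, BSA and Tween-20.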

[16] = biological target: Cytochrome P450 3A4 (Homo sapiens) (UniProt P08684); assay: qHTS Assay for Inhibitors and Substrates of Cytochrome P450 3A4 (AID 884); also: % is scaled to controls: 0 for no effect and ±100 for the full control effect; nearly all actives have a fitted effect of over 50% in size
In short: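 20 nM human CYP3A4 with 25 uM Luciferin-PPXE (at KM) in 200 mM KPO4, preincubated 10 min with compound; NADPH regeneration started a 60 min RT reaction. Luciferin detected by luminescence, normalized to 57 uM ketoconazole as full inhibition.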

[17] = measured here: cell count channel max response
[18] = measured here: lipid channel max response
[19] = at 12.8 µM (top of the series), parasite line A
[20] = at 12.8 µM (top of the series), parasite line B
[21] = at 28.7 µM (top of the series), parasite line A
[22] = at 28.7 µM (top of the series), parasite line B

C#C[C@@]1(O)CC[C@@H]2[C@@H]3CCC4=CC(=O)CC[C@@]4(C)[C@H]3CC[C@]21C
inactive: outcome [1] | outcome [2] | Potency [4] > 20.6 µM | outcome [5] | Potency [6] | activity change, negative = inhibition ([7]; at 25.7 µM (top of the series)) -1.74%
-8.16%: max response [7, 17]
active: Potency [3] 0.155 µM
-11.2%: max response [7, 18]

CCCCCCCCCc1ccc(O)cc1
4.78%: max response [7, 17]
11%: max response [7, 18]
inactive: outcome [5] | Potency [8] | Potency [9] | Potency [10] | activity change, negative = inhibition ([7]; at 57.5 µM (top of the series)) 4.47%

O=c1ccc2cc(O[C@H]3O[C@@H](CO)[C@@H](O)[C@@H](O)[C@@H]3O)c(O)cc2o1
inactive: Potency [3] > 20.6 µM | Potency [4] > 20.6 µM | outcome [5] | Potency [6] | activity change, negative = inhibition ([7]; at 25.7 µM (top of the series)) -1.03% | Potency [11] | Potency [12] | activity, negative = inhibition [13, 19] 3.87% | activity, negative = inhibition [13, 20] -4.9% | Potency (CP192) | Potency (CP211) | Potency (CP286) | Potency (P94_40)
1.01%: max response [7, 17]
0.833%: max response [7, 18]

C[C@H]1CC[C@@]2(NC1)O[C@@H]1C[C@H]3[C@@H]4CC=C5C[C@@H](O)CC[C@]5(C)[C@@H]4CC[C@]3(C)[C@@H]1[C@@H]2C
-7.85%: max response [7, 18]
inactive: activity change, negative = inhibition [14] 7.82% | outcome [2] | Potency [3] > 20.6 µM | Potency [4] > 20.6 µM | outcome [5] | Potency [6] | activity change, negative = inhibition ([7]; at 25.7 µM (top of the series)) -1.61% | Potency [15]
0.522%: max response [7, 17]

O=C1C(Cl)=C(Cl)C(=O)C(Cl)=C1Cl
-3.14%: max response [7, 17]
inactive: outcome [5] | Potency [8] | Potency [9] | Potency [10] | activity change, negative = inhibition ([7]; at 57.5 µM (top of the series)) -9.83%
-11.5%: max response [7, 18]

CC([C@H](O)c1ccccc1)N(C)C (some centres not stated)
17.5%: max response [7, 18]
inactive: Potency [16] | Potency [9] | activity change, negative = inhibition ([7]; at 57.5 µM (top of the series)) 4.16% | Potency [11] | Potency [15] | Potency [12] | activity, negative = inhibition [13, 21] 3.7% | activity, negative = inhibition [13, 22] -27.1% | Potency (CP192) | Potency (CP211) | Potency (CP286) | Potency (P94_40)
14.6%: max response [7, 17]

CNc1ccc(C(=O)CC(O)CCC(C)C2OC(=O)CC(O)CC(=O)CC(O)CC(O)CC(O)CC(O)CC3(O)CC(O)C(C(=O)OC)C(CC(O[C@@H]4OC(C)C(O)C(N)C4O)/C=C/C=C/C=C/C=C/C=C/C=C/C=C/C2C)O3)cc1 (some centres not stated)
inactive: Potency [16] | Potency [9] | Potency [10] | activity change, negative = inhibition ([7]; at 57.5 µM (top of the series)) 9.29% | Potency [11] | Potency [12] | activity, negative = inhibition [13, 21] 6.26% | activity, negative = inhibition [13, 22] 3.77% | Potency (CP192) | Potency (CP211) | Potency (CP286) | Potency (P94_40)
14.1%: max response [7, 17]
27.6%: max response [7, 18]

CC[C@@H]1[C@@H]2C[C@H]3[C@H]4N(C)c5ccccc5[C@@]45C[C@@H]([C@@H]2[C@@H]5O)N3[C@H]1O
inactive: outcome [1] | outcome [2] | Potency [3] > 20.6 µM | Potency [4] > 20.6 µM | outcome [5] | Potency [6] | activity change, negative = inhibition ([7]; at 25.7 µM (top of the series)) -1.86% | Potency [11] | Potency [15] | Potency [12] | activity, negative = inhibition [13, 19] -1.56% | activity, negative = inhibition [13, 20] 7.76% | Potency (CP192) | Potency (CP211) | Potency (CP286)
1.93%: max response [7, 18]
1.73%: max response [7, 17]

Clc1ccc(CO[C@@H](Cn2ccnc2)c2ccc(Cl)cc2Cl)cc1
inactive: outcome [1] | outcome [2] | Potency [3] > 20.6 µM | outcome [5] | Potency [8] | activity change, negative = inhibition ([7]; at 25.7 µM (top of the series)) -6.08%
-18.5%: max response [7, 17]
-19.5%: max response [7, 18]

CN1[C@@H]2CC[C@H]1CC(O)C2 (some centres not stated)
inactive: outcome [2] | outcome [5] | Potency [6] | activity change, negative = inhibition ([7]; at 25.7 µM (top of the series)) -5.91% | Potency [15]
-19.1%: max response [7, 17]
-25.1%: max response [7, 18]

Clc1ccc([C@@H](OCCN2CCCCC2)c2ccccc2)cc1
-5.28%: max response [7, 17]
-7.74%: max response [7, 18]
inactive: outcome [2] | Potency [3] > 20.6 µM | Potency [4] > 20.6 µM | outcome [5] | activity change, negative = inhibition ([7]; at 25.7 µM (top of the series)) -2.71% | Potency [11] | Potency [12] | activity, negative = inhibition [13, 19] -2.83% | activity, negative = inhibition [13, 20] -13.1% | Potency (CP192) | Potency (CP211)
active: Potency (CP286) 3.55 µM | Potency (P94_40) 3.55 µM

C[C@@H]1O[C@H](O[C@@H]2C=C3CC[C@H]4[C@@H](CC[C@]5(C)[C@@H](c6ccc(=O)oc6)CC[C@]45O)[C@@]3(C)CC2)[C@@H](O)[C@H](O)[C@@H]1O
-11.6%: max response [7, 17]
active: activity change, negative = inhibition [14] -39.6%
-25.4%: max response [7, 18]
inactive: Potency [3] > 20.6 µM | outcome [5] | activity change, negative = inhibition ([7]; at 25.7 µM (top of the series)) -8.45% | Potency [11] | Potency [15] | Potency [12] | activity, negative = inhibition [13, 19] -2.59% | activity, negative = inhibition [13, 20] -11.4% | Potency (CP192) | Potency (CP211) | Potency (CP286) | Potency (P94_40)

COc1cc(N)c(Cl)cc1C(=O)N[C@@H]1CN2CCC1CC2
7.11%: max response [7, 18]
3.73%: max response [7, 17]
inactive: Potency [3] > 46 µM | Potency [4] > 46 µM | Potency [6] | activity change, negative = inhibition ([7]; at 57.5 µM (top of the series)) 7.47% | Potency [11] | Potency [12] | activity, negative = inhibition [13, 21] -0.396% | activity, negative = inhibition [13, 22] 5.5% | Potency (CP192) | Potency (CP211) | Potency (CP286) | Potency (P94_40)
